Hit rate of the full screen: of about 320,000 compounds, about 480 (0.15%) were called active. Inconclusive results (about 1%) are left out. Rule as the data show it: active = inhibition above about 26% (passing the limit was not always enough); inconclusive = no clear call, values can overlap the other calls. The sample as a whole holds a higher share of actives than the screen did.

Inhibition data for 84 compounds are collected here from PubChem BioAssay AID2718 (Broad Institute, 2010).

Histone deacetylase 3 (Homo sapiens), sequence (O15379 whole entry, looked up): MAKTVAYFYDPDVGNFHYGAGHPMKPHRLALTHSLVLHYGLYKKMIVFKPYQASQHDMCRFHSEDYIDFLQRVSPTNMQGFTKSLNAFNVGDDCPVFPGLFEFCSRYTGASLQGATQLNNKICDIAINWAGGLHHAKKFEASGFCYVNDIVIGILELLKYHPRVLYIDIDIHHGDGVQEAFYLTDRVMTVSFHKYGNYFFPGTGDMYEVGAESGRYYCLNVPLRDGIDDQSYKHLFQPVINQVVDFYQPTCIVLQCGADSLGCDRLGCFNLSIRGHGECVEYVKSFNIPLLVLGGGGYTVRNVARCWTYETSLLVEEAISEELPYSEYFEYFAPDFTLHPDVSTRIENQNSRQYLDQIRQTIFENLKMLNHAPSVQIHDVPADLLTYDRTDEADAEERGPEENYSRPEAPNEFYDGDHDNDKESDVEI

This test has as its target Histone deacetylase 3 (Homo sapiens) (UniProt O15379). The test can be described thus: inhibition of human HDAC3 enzyme activity – biochemical, fluorescence, cell-free homogeneous, primary screen (AID 2718). The settings on record: recombinant HDAC3, fluorogenic peptide/trypsin coupled, at 8.3 µM, hits give high values.
For the compound `CCC(=O)c1ccc(OCC(=O)Nc2ccc(N3CCCCC3)cc2)cc1`, the inhibition was -1.33% (inactive).

As to `CC(C)CC1(C)NC(=O)N(CC(=O)Nc2ccc3c(c2)OCCO3)C1=O` (centres undefined), the inhibition is 0.72% (inactive).

As for `CCN(C[C@H]1N[C@@](CC)(C(=O)OC)[C@H]2C(=O)N(Cc3ccccc3)C(=O)[C@@H]12)S(=O)(=O)c1ccc(C(F)(F)F)cc1`, the inhibition is 4.73% (inactive).

On to `O=C(COC(=O)CCCNC(=O)c1ccc(Cl)cc1)Nc1cc(Cl)ccc1Cl`, for which the inhibition is -2.2% (inactive).

In the case of `CC(=O)c1ccc(NC(=O)CSc2nc3ccccc3c(=O)n2CCCN2CCOCC2)cc1`, the inhibition is 12.2% (inactive).

Turning to `CCOC(=O)c1nn(-c2ccccc2F)c2nc(Nc3ccccc3)cc(=O)n12`, the inhibition was 4.54% (inactive).

As for `COc1cc(NC(=O)c2[nH]cnc2C(N)=O)cc(C(=O)Nc2cccc(C(F)(F)F)c2)c1`, the inhibition is -8.89% (inactive).

`COC(=O)[C@]1(CC(C)C)N[C@H](c2ccc(SC3CCCCC3)cc2)[C@@H]2C(=O)N(C)C(=O)[C@@H]21`: the inhibition is 16% (inactive).

In the case of `C#CCOCCOCCOCCNc1nc(N2CCN(C(=O)CCCCCCCCCCNC(=O)[C@H](CCCCN)n3cc(C)nn3)CC2)nc(N2CCN(C(=O)CCCCCCCCCCNC(=O)[C@H](CO)n3cc(CCCSC)nn3)CC2)n1`, the inhibition is 17.4% (inactive).

Regarding `C=CCC[C@@H](Cc1ccc(F)cc1)C(=O)O[C@H](CNC(=O)[C@H](CC=C)CC(=O)N(CCO)Cc1ccccc1)c1ccccc1`, the inhibition is 48.4% (active).

On to `Fc1cnc(N2CCOCC2)nc1NCc1ccccc1`, for which the inhibition is -0.33% (inactive).

With `O=C(COC(=O)c1cccnc1Cl)NC12CC3CC(CC(C3)C1)C2`, the inhibition was -0.423% (inactive).

As to `CCN(CC)CCCNC(=S)N(CCO)Cc1cc2cc3c(cc2[nH]c1=O)OCO3`, the inhibition is 3.65% (inactive).

As to `COc1ccc(CCNC(=O)CN2C(=O)COc3ccc(S(=O)(=O)N4CCCC4)cc32)cc1OC`, the inhibition is -4.05% (inactive).

`Nc1ccc(N=Nc2ccccc2Cl)c(N)n1`: the inhibition is 14.3% (inactive).

For the compound `O=C(COc1ccc([N+](=O)[O-])cc1)Nc1ccc(N2CCCC2)cc1`, the inhibition is 54.5% (active).

As to `O=C(Cn1c(N2CCN(C/C=C/c3ccccc3)CC2)nc2ccccc21)c1ccccc1`, the inhibition is 11.7% (inactive).

Turning to `CC(C)(C)NC(=O)NC(=O)COC(=O)C1c2ccccc2Oc2ccccc21`, the inhibition is -4.96% (inactive).

For `COc1cc(OC)c(NC(=O)C2CCCN2C(=O)OCc2ccccc2)cc1Cl` (centres undefined), the inhibition was 2.9% (inactive).

For the compound `O=C1N[C@@H](c2ccccc2)COC(=O)[C@H](Cc2ccc(F)cc2)C/C=C\C[C@@H]1CC(=O)N(CCO)Cc1ccccc1`, the inhibition is 8.45% (inactive).

`CCCCN(C(=O)C1CCC1)c1c(N)n(Cc2ccccc2)c(=O)[nH]c1=O`: the inhibition was -3.39% (inactive).

For `C[C@H](CO)N1C[C@H](C)[C@@H](CN(C)C(=O)Nc2ccc3c(c2)OCO3)Oc2c(cccc2N(C)C)C1=O`, the inhibition is -8.66% (inactive).

Consider `CCCCn1c(N)c(N(CCOC)C(=O)COc2c(C)cccc2C)c(=O)[nH]c1=O`, for which the inhibition was -1.76% (inactive).

With `C=CC[C@@H](CC(=O)N[C@H](CO)Cc1ccccc1)C(=O)N[C@@H](COC(=O)[C@@H](CC=C)Cc1ccc(F)cc1)Cc1c[nH]c2ccccc12`, the inhibition was 0.653% (inactive).

In the case of `COc1cc(OC)cc(C(=O)NCC(=O)OCC(=O)NC(C)CCc2ccccc2)c1` (centres undefined), the inhibition was -5.18% (inactive).

As for `Cc1cc2c(cc1C)N(C(=O)CN1C(=O)c3ccccc3C1=O)C(C)(C)c1ssc(=S)c1-2`, the inhibition is -10.7% (inactive).

As for `O=C(N=C1SC2CS(=O)(=O)CC2N1c1ccccc1)c1ccccc1` (centres undefined), the inhibition was 3.67% (inactive).

As to `O=C(N/N=C\c1ccc(-c2ccc(Cl)c(Cl)c2)o1)C(=O)N1CCCC1`, the inhibition is -2.85% (inactive).

Take `Cn1c(NC(=O)c2ccccc2)nc2ccccc21`: the inhibition was 9.99% (inactive).

`O=C(CCNC(=O)c1ccc(Br)cc1)NCC(c1ccco1)N1CCCCC1` (centres undefined): the inhibition is 2.98% (inactive).

Regarding `COc1ccc(-c2n[nH]c(C)c2-c2ccccc2OC)c(O)c1`, the inhibition is -1.09% (inactive).

For the compound `COc1cccc(NC(=O)C2C(c3ccccc3)C2(Cl)Cl)c1` (centres undefined), the inhibition is 10.8% (inactive).

In the case of `CN1C(=O)[C@H]2[C@@H](/C=C/c3ccccc3)N3C(=O)CN(Cc4ccc(-c5ccccc5)cc4)C(=O)[C@@]3(C)[C@H]2C1=O`, the inhibition was 6.83% (inactive).

`C=C(Br)CN1CCN(CC(=C)Br)CC1`: the inhibition is -3.73% (inactive).

On to `C=CCC[C@H](Cc1ccc(F)cc1)C(=O)OC[C@H](C)NC(=O)[C@H](CC=C)CC(=O)N(CCO)Cc1ccccc1`, for which the inhibition was 30.2% (active).

In the case of `Cc1ccc(-c2nn(-c3ccccc3)cc2/C=C2\SC(=S)N(CCCCCC(=O)O)C2=O)o1`, the inhibition is 31.7% (active).

Take `O=C(Nc1cc(S(=O)(=O)Nc2ccc(Cl)cc2)ccc1O)c1ccc(F)cc1F`: the inhibition was 8.91% (inactive).

Take `O=C(NCc1ccccc1)C1=C[C@@H](c2ccc(C(F)(F)F)cc2)C[C@@H](OCc2ccc(CO)cc2)O1`: the inhibition was 21.1% (inactive).

In the case of `CNS(=O)(=O)c1cccc(C(=O)OCC(=O)N2c3ccccc3NC(=O)C2(C)C)c1`, the inhibition was 4.33% (inactive).

Turning to `Cn1c(N)c(C(=O)COC(=O)c2ccc3ccccc3c2)c(=O)n(C)c1=O`, the inhibition was -3.95% (inactive).

For the compound `Clc1cccc(Cl)c1Cn1nnc(-c2cccs2)n1`, the inhibition was -9.16% (inactive).

`C=CC[C@H](CC(=O)NCCO)C(=O)N[C@@H](COC(=O)[C@@H](CC=C)Cc1ccc(F)cc1)Cc1c[nH]c2ccccc12`: the inhibition is 9.77% (inactive).

On to `C=C(C)COc1ccc(-c2ncncc2-c2ccc(OC)cc2)c(O)c1`, for which the inhibition was 4.53% (inactive).

Regarding `CCN(C(=O)CSc1nnnn1-c1ccc(OC)cc1)C1CCS(=O)(=O)C1` (centres undefined), the inhibition was -1.21% (inactive).

In the case of `CS(=O)(=O)c1ccc(Cl)c(NC(=O)COC(=O)c2cccc(S(=O)(=O)N3CCCC3)c2)c1`, the inhibition was 5.04% (inactive).

Regarding `COc1cc(NC(=O)COC(=O)c2cc(S(=O)(=O)N3CCOCC3)ccc2F)cc(OC)c1`, the inhibition was -6.13% (inactive).

Turning to `C=CC[C@@H](CC(=O)N[C@@H](CO)Cc1ccccc1)C(=O)NCCOC(=O)[C@@H](CC=C)CC(=O)OC(C)(C)C`, the inhibition was 0.71% (inactive).

Turning to `Cc1ccc(S(=O)(=O)N2CCN(C(=O)CN3C(=O)NC(C)(c4ccc(Cl)cc4)C3=O)CC2)c(C)c1` (centres undefined), the inhibition is -0.669% (inactive).

In the case of `COc1ccccc1C(=O)NCC(=O)OCC(=O)NNC(=O)c1ccc(Br)cc1`, the inhibition was -9.69% (inactive).

As for `CCC(CO)Oc1cc(NC(=O)c2cccc(F)c2)c2ncn(C(C)C)c2c1` (centres undefined), the inhibition was -0.176% (inactive).

Take `O=C(OCC(=O)N1CCCCC1)c1ccc(OC(F)(F)F)cc1`: the inhibition was -7.06% (inactive).

Consider `CN1CCN(S(=O)(=O)c2cccc(C(=O)O)c2)CC1`, for which the inhibition is -5.01% (inactive).

For the compound `CNC(=O)NC(=O)C(OC(=O)c1cccc(S(=O)(=O)N2CCCCC2)c1)c1ccccc1` (centres undefined), the inhibition is 30.1% (active).

Regarding `CCOC(=O)C1(Cc2cccc(OC)c2)CCN(Cc2csc(C(C)=O)c2)CC1`, the inhibition is 0.985% (inactive).

Regarding `Fc1ccc2cnc(-c3ccccc3)cc2c1`, the inhibition is -0.273% (inactive).

For the compound `CC1COC2C(O1)N(S(C)(=O)=O)CCN2S(C)(=O)=O` (centres undefined), the inhibition is -8.42% (inactive).

As for `CC1(C)CC[C@@]2(C(=O)O)C(C1)C1=CCC3[C@@]4(C)CC[C@H](O)C(C)(C)C4CC[C@@]3(C)[C@]1(C)C[C@H]2O` (some centres undefined), the inhibition is -0.0116% (inactive).

As to `CC(OC(=O)c1cc2ccccc2[nH]1)C(=O)N(C)c1ccccc1` (centres undefined), the inhibition was -8.32% (inactive).

Regarding `COC(=O)c1nc(NC(=O)c2ccc(Cl)cc2)n[nH]1`, the inhibition was 7.09% (inactive).

In the case of `CN(CC(=O)NCCc1ccc(S(N)(=O)=O)cc1)CC(=O)Nc1ccc(Cl)cc1`, the inhibition is 2.8% (inactive).

Turning to `CCNC(=S)N(CCN(CC)CC)Cc1cc2cc3c(cc2[nH]c1=O)OCCO3`, the inhibition is -18.5% (inactive).

As for `CCOC(=O)c1ccc(N2C(=O)CC(N(C)Cc3ccccc3)C2=O)cc1` (centres undefined), the inhibition was -1.1% (inactive).

Consider `C=CCC[C@@H](Cc1ccc(F)cc1)C(=O)OC[C@H](Cc1c[nH]c2ccccc12)NC(=O)[C@@H](CC=C)CC(=O)N(CCO)Cc1ccccc1`, for which the inhibition is 41.9% (active).

On to `COc1ccc(N2C(=O)C(CC(=O)Nc3ccc(F)cc3)N(CCc3cccs3)C2=O)cc1` (centres undefined), for which the inhibition is -0.706% (inactive).

Turning to `O=C(COC(=O)c1cc[n+]([O-])cc1)Nc1ccc(Cl)c(C(F)(F)F)c1`, the inhibition was -1.85% (inactive).

As for `CCCCCCCCCCOC(=O)Cn1c(COc2cccc(OC)c2)[n+](C)c2ccccc21`, the inhibition was 17.1% (inactive).

As to `C[C@H]1CN([C@@H](C)CO)C(=O)Cc2cc(NS(C)(=O)=O)ccc2O[C@@H]1CN(C)CC1CC1`, the inhibition is -7.37% (inactive).

`O=C(NC(=S)NC1CCSC1=O)c1ccccc1F` (centres undefined): the inhibition is -7.58% (inactive).

Turning to `COCCNC(=O)CCCN1C(=O)c2ccccc2Sc2ncccc21`, the inhibition is 2.45% (inactive).

On to `COc1cc(C2CC(=O)N3CN(Cc4ccccc4)CSC3=C2C#N)ccc1OCc1ccccc1` (centres undefined), for which the inhibition was 33.1% (active).

Regarding `CC(C)(C)OC(=O)C[C@@H]1C/C=C\C[C@H](CC(=O)N[C@@H](CO)Cc2ccccc2)C(=O)N[C@H](Cc2ccccc2)COC1=O`, the inhibition is -0.452% (inactive).

On to `O=C(COC(=O)c1ccco1)Nc1ccc(Cl)cn1`, for which the inhibition is 0.924% (inactive).

As for `CCOC(=O)C1Cn2c(nc3c(c2=O)C(C)(CC)Cc2ccccc2-3)S1` (centres undefined), the inhibition is -2.26% (inactive).

As to `CCOC(=O)C1CCN(CCC(=O)Nc2cccc(C)c2)CC1`, the inhibition was 1.84% (inactive).

Take `CSc1cccc(NC(=S)N(C(C)C)C(C)c2ccccn2)c1` (centres undefined): the inhibition is -0.0363% (inactive).

Consider `CCOC(=O)Cn1c(-c2cccnc2Cl)nc2ccccc21`, for which the inhibition is 2.13% (inactive).

As for `O=C1CCCC(O)=C1N=Nc1ccc2ncsc2c1`, the inhibition was -0.0778% (inactive).

As for `COc1ccc2sc(-c3ccc(S(C)(=O)=O)cc3)c(C#Cc3cncn3C)c2c1`, the inhibition is -6.51% (inactive).

In the case of `CC(=O)Nc1ccc(S(=O)(=O)NCCC(=O)N2CCN(c3ccccc3Cl)CC2)cc1`, the inhibition was -4.42% (inactive).

For `Fc1ccccc1-c1cc2cc3c(cc2cn1)OCO3`, the inhibition was 0.895% (inactive).

With `CCCCCCCCCCOC(=O)Cn1c(COc2ccc(C)cc2)[n+](C)c2ccccc21`, the inhibition is 36.3% (active).

As to `CN(C(=O)CSc1cccc[n+]1[O-])C1CCCCC1`, the inhibition is -0.125% (inactive).

In the case of `C=CC[C@@H](CC(=O)NCCO)C(=O)N[C@H](C)COC(=O)[C@@H](CC=C)CC(=O)OC(C)(C)C`, the inhibition was -0.677% (inactive).

On to `COc1cccc(NC(=O)C2c3cc(OC)c(OC)cc3C(=O)N(C)C2c2cccnc2)c1` (centres undefined), for which the inhibition is 35.6% (active).

By inhibition is commonly meant the relative decrease from the control value, in per cent.
